Screens deposited in PubChem BioAssay by National Center for Advancing Translational Sciences (NCATS).
PNC assembly inh: inhibitors of perinucleolar compartment assembly; AID 2417; PC3M PTB-GFP, PNC prevalence imaging, 16 h; hits give low values; activity change (PNC), negative = inhibition, % at 10 µM; actives 3.1% (n = 140,000);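 active = readout at or below -70, meaning at least 70% loss of cells showing the perinucleolar compartment, a nuclear body marking cancer cells; inconclusive = readout between -30 and a set limit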;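 also: plate controls were DMSO wells for no effect and camptothecin positive control wells for full effect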
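Read-out is percentage of cells bearing a perinucleolar compartment, from automated 20x imaging of fixed, Hoechst-stained PC3M PTB-GFP cells. Cells were seeded 4 h, then exposed 16 h to compound (23 nl of library stock) in duplicate plates.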
HttQ103 aggreg: mutant huntingtin aggregation inhibition. PC12 HttQ103-GFP aggregates, Acumen cytometry, 40 h. Potency, µM (top dose mostly 46.1 µM), without a hit: at the top dose activity change, negative = inhibition, actives largely listed as inhibitors. actives 1.1% (n = 220,000). AID 1688; also: potency is read from the fitted curve at half-maximal effect; % is scaled to controls: 0 for no effect and ±100 for the full control effect; nearly all actives have a fitted effect of over 60% in size
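Aggregates are detected as GFP objects 1–25 µm with signal 6 STDEV over background in lysates of induced PC12 cells. These carry Huntingtin exon 1 with 103 glutamines fused to GFP under an ecdysone promoter; compounds titrated.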
HPGD inh: blocks human HPGD enzyme activity | Potency, µM, for inactives: at the highest dose activity change, negative = inhibition, actives largely listed as inhibitors | AID 894 | actives 4.3% (n = 150,000) | P15428 | purified HPGD, NADH fluorescence kinetic, PGE2 substrate; active = well fitted inhibition curve with a large enough effect, not every such curve was filed as active; inconclusive = small, poorly fitted or top-dose-only effect, or another doubt; inactive = no such curve, though single readings can be large or run the other way; also: potency is read from the fitted curve at half-maximal effect; % is scaled to controls: 0 for no effect and ±100 for the full control effect
Target sequence (P15428 whole entry, looked up): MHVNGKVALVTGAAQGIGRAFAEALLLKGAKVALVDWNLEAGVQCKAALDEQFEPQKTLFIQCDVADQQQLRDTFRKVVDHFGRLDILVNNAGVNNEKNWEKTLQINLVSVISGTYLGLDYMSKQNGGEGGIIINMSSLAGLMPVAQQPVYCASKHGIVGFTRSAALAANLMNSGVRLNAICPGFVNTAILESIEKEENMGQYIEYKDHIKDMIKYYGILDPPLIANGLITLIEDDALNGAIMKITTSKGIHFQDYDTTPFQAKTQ
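NADH formation kinetics: reaction with 30 uM PGE2 and 1 mM NAD+ (final), 20 nM enzyme, Tris-HCl pH 8 with Tween 20, after 15 min compound preincubation at room temperature. Fluorescence change, last versus first of five reads.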
CBFb-RUNX1 inh: inhibitors of human CBF-beta and RUNX1 interaction; Q01196+Q13951; AlphaScreen CBFb-His/RUNX1-biotin binding, biochemical; Potency, µM (series often up to 59.8 µM), for inactives: top-dose activity, negative = inhibition, actives largely listed as inhibitors; 230,000 tested, under 10 active; AID 1477; also: % of control where 0% means no effect
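Interaction loss through any mechanism counts as activity. Pre-formed complex of His-CBF-beta and biotin-RUNX1 (30 nM apiece) is incubated with compound 15 min, then with 50 ng nickel and 50 ng streptavidin beads for 90 min before AlphaScreen detection.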
HTT cytoprotect: Huntington cell model cytoprotection by ATP luminescence | Potency, µM (doses to about 56.4 µM), for the others: cytoprotection (ATP increase), actives largely listed as activators | actives 0.14% (n = 230,000) | PC12 HTT-Q103 induced, cytoprotection, ATP luminescence, 40 h; also: potency is read from the fitted curve at half-maximal effect; % of control where 0% means no effect; nearly all actives have a fitted effect of over 45% in size
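Quantitative HTS on tebufenozide-induced (100 nM) PC12 cells expressing HTTQ103 exon 1–GFP; compounds tested as a concentration series; survival measured via cellular ATP.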
ALDH1A1 inh: ALDH1A1 (human) enzyme inhibition | P00352 | Purified ALDH1A1, NADH fluorescence, propionaldehyde substrate | Potency, µM (highest dose often 75.3 µM), inactives show top-dose activity, negative = inhibition, hits mostly inhibitors | actives 7.3% (n = 220,000); active = well fitted inhibition curve with a large enough effect, not every such curve was filed as active; inconclusive = small, poorly fitted or top-dose-only effect, or another doubt; inactive = no such curve, though single readings can be large or run the other way;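 also: potency is read from the fitted curve at half-maximal effect; plate controls were no enzyme wells and a reference inhibitor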
Target sequence (P00352 whole entry, looked up): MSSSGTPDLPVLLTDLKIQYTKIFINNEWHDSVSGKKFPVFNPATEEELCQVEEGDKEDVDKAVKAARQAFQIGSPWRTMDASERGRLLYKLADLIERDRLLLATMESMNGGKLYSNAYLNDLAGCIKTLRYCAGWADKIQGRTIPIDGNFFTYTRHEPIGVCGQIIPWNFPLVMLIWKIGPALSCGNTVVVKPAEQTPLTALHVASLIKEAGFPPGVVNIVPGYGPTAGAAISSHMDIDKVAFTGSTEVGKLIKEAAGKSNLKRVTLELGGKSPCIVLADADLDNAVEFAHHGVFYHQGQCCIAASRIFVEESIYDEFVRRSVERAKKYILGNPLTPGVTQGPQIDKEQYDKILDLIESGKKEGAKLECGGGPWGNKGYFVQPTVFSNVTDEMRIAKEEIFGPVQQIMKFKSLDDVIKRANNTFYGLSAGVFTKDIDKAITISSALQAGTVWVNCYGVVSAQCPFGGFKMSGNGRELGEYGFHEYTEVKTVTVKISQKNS
Numbers without * were called inactive; ? = inconclusive; . = not tested or not shown; [ ] = another dose, or the depositor's remark. Compounds with a hit are over-represented: about 11% of the library has one in this group of screens. Unless noted, calls follow the shape of the dose curve; as a rule, active = well fitted curve in the direction sought with a large enough effect; inconclusive = small, poorly fitted or top-dose-only effect, or another doubt; inactive = no such curve, though single readings can be large; an effect the other way counts as inactive or inconclusive.

SMILES	PNC assembly inh	HttQ103 aggreg	HPGD inh	CBFb-RUNX1 inh	HTT cytoprotect	ALDH1A1 inh
COc1ccc(NC(=O)c2ccc3c(c2)NC(=O)CS3)cc1S(=O)(=O)Nc1ccc(Br)cc1	.	17.8µM*	.	-18.0%	-132.5%	10µM*
CCNc1ncc2nc(CCc3ccccc3)c(=O)n(Cc3cccc(OC)c3)c2n1	.	.	.	.	-8.7%	?
CN(C)c1ccc(NC(=O)CSc2nnc(-c3cccs3)n2Cc2ccco2)cc1	31.6	18.7%	-11.0%	?	6.7%	17.8µM*
Cc1ccc(S(=O)(=O)Nc2cc(S(=O)(=O)N3CCCCC3)ccc2N2CCOCC2)cc1	.	?	.	10.1%	.	12.6µM*
Oc1cccc(/C=N/N(Cc2ccccc2)c2ccccc2)c1	.	-17.1%	.	?	-40.6%	-12.7%
CN(Cc1ccco1)c1ncncc1-c1ccc2c(c1)OCO2	.	.	.	.	10.0%	1.7%
CCOC(=O)C1(CCOc2ccccc2)CCN(Cc2ccc(COC)o2)CC1	.	4.1%[9.22 µM]	.	-4.2%	6.8%[10 µM]	11.0%
COc1ccc(CCNC(=S)N2CCC(Cc3ccccc3)CC2)cc1OC	.	22.4µM*	.	-14.3%	-62.9%	?
CCOc1ccc(NC(=O)CSc2nnc(-c3ccccc3Cl)n2Cc2ccco2)cc1	7.5	-18.9%	.	-28.8%	5.4%	14.1µM*
Cc1cc(C)n(-c2nnc(N3CCN(c4ccc(F)cc4)CC3)nn2)n1	.	11.2µM*	.	16.8%	-130.1%	6.2%
CCN(CC)c1ccc(NC(=O)CSc2nc(C)cc(=O)[nH]2)cc1	-9.5	-20.4%	-1.5%	-5.8%	-14.3%	9.7%
O=C(C(Cl)Cl)N1CCN(Cc2ccccc2)CC1	26.7	-6.0%	-21.1%	5.5%	-1.9%[10 µM]	1.78µM*
Cc1ccc(SC(CC(=O)c2ccc(C)cc2)C(=O)O)cc1 (stereo not drawn)	?	-51.9%	-20.0%	20.1%	?	0.126µM*
COCCn1c(=O)c(-c2cccs2)nc2cnc(N3CCOCC3)nc21	.	.	.	.	-28.6%	?
Cc1cccc(NC(=S)NNC(=O)COc2ccc(Cl)cc2Cl)c1	65.2	?	?	3.0%	13.4%[10 µM]	6.31µM*
O=C(Cn1nnc(-c2ccccc2F)n1)Nc1cccc2ncccc12	-81.8*	-2.8%	-5.4%	-1.6%	-27.6%[10 µM]	-2.1%
O=c1c(-c2cc(F)cc(F)c2)nc2cnc(N3CCNCC3)nc2n1Cc1cccs1	.	.	-16.4%	.	-245.4%	?
COc1ccc(Oc2ncc3nc(-c4cccs4)c(=O)n(CCC#N)c3n2)cc1	.	.	.	.	18.5%	-14.7%
CCN(CC)CCC(c1cc(OC)c(OC)c(OC)c1)c1c(OC)cc(OC)c2c1OC(=O)CC2c1ccc(N(C)C)cc1 (stereo not drawn)	.	.	.	-19.7%	.	.
CC(C)NC(=O)c1ccccc1NC(=O)CS(=O)(=O)Cc1ccccc1	?	7.3%	-8.2%	3.7%	2.8%	9.8%
CCOc1cc(/C=C2\SC(=S)N(C(C(=O)O)c3ccccc3)C2=O)ccc1O (stereo not drawn)	.	-1.3%[9.22 µM]	.	5.0%	-3.6%[10 µM]	31.6µM*
CCN(CC(=O)Nc1ccccc1Br)C1CCCCC1	.	-13.8%	.	1.6%	-17.7%	?
Cn1c(-c2ccc3c(c2)OCO3)cnc1NCc1ccccc1	-21.3	-0.9%	15.8µM*	-2.3%	13.6%	?
CCN1CCN(c2nc3ccccc3nc2C(C#N)C(=O)OC2CCCCC2)CC1 (stereo not drawn)	44.8	-0.3%	-8.0%	-18.0%	-32.7%	?
O=S(=O)(NC1CCCCC1)c1cccc(-c2nnc(-c3ccccc3)o2)c1	35.1	?	17.8µM*	9.2%	0.5%	?
SMILES	PNC assembly inh	HttQ103 aggreg	HPGD inh	CBFb-RUNX1 inh	HTT cytoprotect	ALDH1A1 inh
CC(C)=CCc1c(O)cc2oc3c(CC=C(C)C)c(O)c(O)c(CC=C(C)C)c3c(=O)c2c1O	.	16.3%[9.22 µM]	.	-4.2%	8.3%[10 µM]	.
Cn1c(SCc2cccc3ccccc23)nnc1-c1ccco1	-16.4	-9.2%	?	5.6%	14.6%[1.9 µM]	?
CCC(=O)Nn1cnc2c(c1=O)C1(CCCCC1)Cc1ccccc1-2	-105.8*	4.3%	-1.0%	5.9%	7.9%	?
O=C(CN1CCCN(S(=O)(=O)c2ccc(F)cc2)CC1)Nc1ccccc1Br	-2.4	0.8%	-13.6%	17.5%	-3.2%[10 µM]	28.2µM*
C[C@H](NC(=O)CNC(=O)[C@@H](NC(=O)[C@H](Cc1ccccc1)NC(=O)CNC(=O)CNC(=O)[C@@H](N)Cc1ccccc1)[C@@H](C)O)C(=O)N[C@@H](CCCN=C(N)N)C(=O)N[C@@H](CCCCN)C(=O)N[C@@H](CO)C(=O)N[C@@H](C)C(=O)N[C@@H](CCCN=C(N)N)C(=O)N[C@@H](CCCCN)C(N)=O	.	.	.	6.1%	.	.
CCOc1ccc2[nH]c(=O)c(CN(Cc3ccco3)C(=O)c3ccc(Br)cc3)cc2c1	32.2	-28.2%	-19.9%	-3.1%	-15.5%	4.47µM*
C[C@@]1(O)C(O)[C@@H](CO)O[C@H]1n1cnc2c(NC3CCCC3)nc(Cl)nc21 (stereo partly drawn)	.	.	-19.2%	5.9%	-41.0%	10.4%
CCOC(=O)Cn1c2ccccc2n2nc(CCC(=O)O)c(=O)nc12	.	8.4%	.	-4.2%	6.6%[10 µM]	?
Cc1cc(C(=O)CN2CC(C)OC(C)C2)c(C)n1-c1ccccc1 (stereo not drawn)	27.7	14.4%	-8.5%	9.3%	3.0%[10 µM]	-6.6%
C#CCCCO/N=C1/C[C@@H](O)[C@@H](O)[C@@H]2[C@@H]3C(=O)N(CC)C(=O)[C@H]3CC[C@@H]12	.	.	.	10.2%[13.1 µM]	4.9%[10 µM]	11.9%[13.5 µM]
O=[N+]([O-])c1ccccc1-c1cc(-c2cc(Cl)ccc2O)n[nH]1	51.2	-13.4%	11.2µM*	0.6%	18.2%[10 µM]	-0.3%
Cc1ccc2cc(CN(CC3CCCO3)S(=O)(=O)c3ccccc3)c3nnnn3c2c1 (stereo not drawn)	-100.0*	3.2%	-20.2%	-4.4%	7.3%[10 µM]	7.08µM*
CC(C)CCNC(=O)c1ccc2c(c1)ncn2C1CCCC1	.	-11.3%	.	6.7%	-60.7%	?
COCCn1c(SCc2nnc(-c3ccccc3)o2)nc2sc3c(c2c1=O)CCC3	51.3	-2.4%	7.08µM*	0.1%	-13.8%[10 µM]	-7.6%
COc1ccc(C(=O)Oc2cc3c4c(c2)C(C)=CC(C)(C)N4C(=O)C3=O)cc1OC	-20.7	-23.2%	31.6µM*	-18.6%	-59.8%[10 µM]	?
COc1cc(C2Nc3c(F)cccc3C3C=CCC32)cc(Br)c1OC (stereo not drawn)	.	?	.	?	?	25.1µM*
COc1cc(C2NC(=O)C(C#N)=C(S)N2c2ccc(C)cc2)ccc1OC(C)C (stereo not drawn)	?	?	25.1µM*	-5.0%	-61.1%[10 µM]	-102.2%
CC(OC(=O)CNC(=O)c1ccc2c(c1)OCO2)C(=O)NCCC1=CCCCC1 (stereo not drawn)	?	-11.2%	17.8µM*	2.6%	6.7%	2.8%
Cc1cccc(Cl)c1NC[C@H](O)CN1CCN(C)CC1	.	.	-4.0%	.	0.2%[10 µM]	0.8%[13.5 µM]
CCCCCCCC1=Cc2ccccc2C(C(C(C)=O)C(=O)OC)N1C(=O)OC (stereo not drawn)	.	.	-3.2%	3.2%[13.1 µM]	-1.9%[10 µM]	-7.0%[13.5 µM]
CCOc1ccc(S(=O)(=O)N(C(=O)c2ccco2)c2cc3sc(=O)oc3c3ccccc23)cc1	60.0	0.2%	-29.2%	?	0.891µM*	?
O=C(NCC1CCCO1)c1csc2c1CCCCC2 (stereo not drawn)	17.7	3.6%	25.1µM*	2.9%	6.8%	-12.4%
CCCCn1c(=O)[nH]c2ccccc21	-0.9	1.8%	-1.6%	-0.6%	-2.5%	7.9%
N=C(N)SCc1cccc(-c2nc3ccccc3c(=O)o2)c1	.	.	-0.7%	.	8.8%[10 µM]	-8.1%[13.5 µM]
